Imprint erasure: inducers of genomic imprint erasure in mouse ES cells. 110,000 compounds, 0.02% hits. mouse ES Peg3-LacZ reporter, beta-gal luminescence, 40 h. Potency, µM (top dose mostly 60.7 µM), usual class: activators
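Gelatin-coated wells received 300 freshly trypsinized female ES cells with a Peg3LacZ-Neo reporter on the maternal allele, then incubated 40 hours at 37C. BetaGlo was added for 5 minutes at room temperature before a single luminescence read.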
p53ts 39C kill: cytotoxicity in p53ts cells at nonpermissive temperature; H1299-p53A138V viability at 39C, ATP luminescence, 24 h; Potency, µM (doses to about 46.1 µM), hits mostly cytotoxic; 130,000 compounds, 1.5% hits; AID 902; further: nearly all actives have a fitted effect of over 55% in size
p53ts 32C kill: kills p53ts cells at the permissive temperature | AID 924 | Potency, µM (titrated, usually from 46.1 µM), actives largely listed as cytotoxic | H1299-p53A138V at 32C, ATP luminescence viability, 24 h | 130,000 compounds, 0.93% hits; further: nearly all actives have a fitted effect of over 55% in size
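Viability by ATPlite luminescence after 24 h compound treatment (up to 46 uM) at the permissive 32C. Cells are H1299 carrying p53 A138V. Scale runs from DMSO basal to 100 uM tamoxifen as full kill; AC50 from Hill fits.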
Each line names hits and unclear results; the compound was inactive in the other large screens; ! = not confirmed by another sample. Compounds with a hit are over-represented: about 1.6% of the library has one in this group of screens. The call rests on the fitted dose curve; in most records, active means well fitted curve in the direction sought with a large enough effect; inconclusive means small, poorly fitted or top-dose-only effect, or another doubt; inactive means no such curve, though single readings can be large; an effect the other way counts as inactive or inconclusive.

NCCc1c[nH]c2ccccc12	none
NC1=NC([S][Hg][c]2ccc(N)cc2)c2ncn([C@@H]3O[C@H](CO)[C@@H](O)[C@@H]3O)c2N1 (stereo not given in full)	none (no result: p53ts 39C kill, p53ts 32C kill)
CCCCC[CH2][Hg][S]C1=C2N=CNC2NC(N)=N1 (stereo not given)	none (no result: p53ts 39C kill, p53ts 32C kill)
Cc1ccc2nc(N3CCC(C(=O)N4CCC5(CC4)OCCO5)CC3)sc2c1	none (no result: Imprint erasure)
C(=C/c1ccccc1)/CN1CCN(CCOC(c2ccccc2)c2ccccc2)CC1	p53ts 39C kill 32µM
CC[n+]1c(-c2ccccc2)c2cc(N)ccc2c2ccc(N)cc21	p53ts 39C kill 2.5µM, p53ts 32C kill 4µM!
CC1CC[C@@]2(OC1)O[C@@H]1[C@@H](O)[C@H]3C4CC[C@H]5C[C@@H](O[C@@H]6O[C@H](CO)[C@H](O[C@@H]7O[C@H](CO)[C@@H](O)[C@H](O[C@@H]8OC[C@@H](O)[C@H](O)[C@H]8O)[C@H]7O[C@@H]7O[C@H](CO)[C@@H](O)[C@H](O[C@@H]8O[C@H](CO)[C@@H](O)[C@H](O)[C@H]8O)[C@H]7O)[C@H](O)[C@H]6O)[C@H](O)C[C@]5(C)C4CC[C@]3(C)[C@H]1[C@@H]2C (stereo not given in full)	p53ts 39C kill 13µM, p53ts 32C kill 13µM
CC[C@@H](CO)Nc1nc(NCc2ccccc2)c2ncn(C(C)C)c2n1	none (no result: Imprint erasure)
C=CCN1CC[C@@]23CCCC[C@@H]2[C@@H]1Cc1ccc(O)cc13	none (no result: Imprint erasure)
CN1[C@@H]2CC[C@H]1CC(O[C@@H](c1ccccc1)c1ccccc1N)C2 (stereo not given in full)	none (no result: Imprint erasure)
N[C@H](Cc1c[nH]c2ccccc12)P(=O)(O)O	Imprint erasure 0.63µM
CC(=O)[O][Hg][c]1ccccc1	p53ts 39C kill 1.6µM, p53ts 32C kill 1µM
CC(=O)[C@@H]1CC[C@H]2[C@H]3CC[C@H]4C[C@@H](O)CC[C@]4(C)[C@@H]3CC[C@]12C	none (no result: Imprint erasure)
CNCCc1ccc(O)c(O)c1	p53ts 39C kill 20µM, p53ts 32C kill inconclusive
O=C(O)[C@@H]1[C@H](C(=O)O)[C@]2(Cl)C(Cl)=C(Cl)[C@@]1(Cl)C2(Cl)Cl	p53ts 39C kill 1µM, p53ts 32C kill inconclusive
C[C@@]12CC[C@H]3[C@@H](CCC4=C(O)C(=O)CC[C@]43C)[C@H]1CCC2=O	none (no result: Imprint erasure)
COc1ccc2c(c1)-c1nc(NC(=O)c3ccc(Cl)cc3)sc1CC2	p53ts 39C kill 10µM, p53ts 32C kill inconclusive
CC(C)=CCCC1(C)C=Cc2c(O)c3c(c(CC=C(C)C)c2O1)OC12C(=CC4CC1C(C)(C)OC2(C/C=C(/C)C(=O)O)C4O)C3=O (stereo not given)	p53ts 39C kill 5µM, p53ts 32C kill 5µM
C=C[C@@H]1CN2CC[C@H]1CC2[C@H](O)c1ccnc2ccccc12 (stereo not given in full)	none (no result: p53ts 39C kill, p53ts 32C kill)
CO[C@@H]([CH2][Hg])CN1C(=O)c2ccccc2S1(=O)=O.Cn1c(=O)c2nc[nH]c2n(C)c1=O	none
CC(C)CCCC1(C)C=Cc2c(O)c3c(c(CCC(C)C)c2O1)OC12C(CC4CC1C(C)(C)OC2(CCC(C)C(=O)O)C4O)C3=O (stereo not given)	Imprint erasure inconclusive, p53ts 39C kill inconclusive
CCNC(C)(C)[C@@H](SS)c1ccc(Br)cc1	none
CC(C)[C@@H](Br)C(=O)NCC(=O)O	none
Cc1c(S(=O)(=O)Nc2cccc(Cl)c2)c(=O)n(C)c(=O)n1C	none
CC(C)(COCC1CO1)COCC1CO1 (stereo not given)	none
O=C(COC(=O)c1cccc(NC(=O)c2ccc(Br)cc2)c1)c1ccc(Br)cc1	Imprint erasure inconclusive, p53ts 39C kill inconclusive
CN1CC[C@]2(C)c3cc(O)ccc3N(C)[C@@H]12	p53ts 39C kill 25µM, p53ts 32C kill 20µM
Cc1ccc(OP(=O)(Oc2ccc(C)cc2)N2C=Cc3ccccc3[C@H]2C#N)cc1	none
CC(C)CCCC(C)C1CCC2C3CC(O)[C@@]4(O)CC(O)CC[C@@]4(C)C3CC[C@@]12C (stereo not given in full)	p53ts 39C kill inconclusive
Cc1ccc(-n2nc3ccc(NC(=O)COc4ccccc4C)cc3n2)cc1	none
NCCc1c[nH]c2ccc(OC(=O)C(=O)O)cc12	none
CCOC(=O)c1ccc(N2C(=O)c3n[nH]c(-c4cccs4)c3C2c2ccc(Cl)cc2Cl)cc1 (stereo not given)	p53ts 39C kill inconclusive, p53ts 32C kill inconclusive
CCCCCCCCCCCCCC(=O)O[C@H]1[C@@H](C)[C@@]2(O)[C@@H](C=C(CO)C[C@]3(O)C(=O)C(C)=C[C@@H]23)C2C(C)(C)[C@]21OC(C)=O (stereo not given in full)	p53ts 39C kill 16µM, p53ts 32C kill inconclusive (no result: Imprint erasure)
CC(C)=CCCC1(C)C=Cc2c(O)c3c(c(CC=C(C)C)c2O1)OC12C(=CC4CC1C(C)(C)OC2(C/C=C(/C)C(=O)O)C4=O)C3=O (stereo not given)	p53ts 39C kill 6.3µM, p53ts 32C kill 4µM

From PubChem
